Laboratory results as given in the supplement of paper PMC13380429.

Legend:
[1] = system: Vero E6 infected with SARS-CoV-2; experiment: morphology score (similarity to uninfected cells); higher = more like uninfected cells; conditions: 24 h
[2] = system: Vero E6 infected with SARS-CoV-2; experiment: SARS-CoV-2 infection rate relative to infected DMSO; higher = more infection, active = 60 or less; conditions: 24 h

Structure (SMILES)	morphology score [1]	SARS-CoV-2 infection rate [2]
COc1ccccc1N1CCN(CCCCNC(=O)c2ccc(-c3ccc(C(C)=O)cc3)cc2)CC1 (10 µM)	-0.218	113% (inactive)
O=S1(=O)OC(c2ccc(O)cc2)(c2ccc(O)cc2)c2ccccc21 [phenolsulfonphthalein] (10 µM)	0.1	105% (inactive)
COc1cc(O)c2c(c1)C(=O)c1cc(C)cc(O)c1C2=O [rheochrysidin] (10 µM)	0.119	109% (inactive)
CC(C)(C)C(=O)C(Oc1ccc(Cl)cc1)n1ccnc1 (stereo not given) [climbazole] (10 µM)	0.217	91.5% (inactive)
COc1ccc(CCNCc2ccc(OCc3ccc(Cl)nc3)c(OC)c2)cc1OC (10 µM)	0.078	98% (inactive)
